Source: PubChem BioAssay
CHX counter – affects cycloheximide protein synthesis inhibition readout, counter-screen; max response, %; actives 12% (n = 300,000); cell reporter, cycloheximide protein synthesis inhibition counterscreen; AID 2314; in the data active = max response mostly above about 13%, no sharp cut-off; inactive = mostly below about 14%; note: read at 38.3 µM for the half of the compounds with a filed dose; 0% is about no effect
Shiga inhibitor – inhibitors of Shiga toxin in Vero cells; inhibition, % at 38.7 µM; actives 9.2% (n = 290,000); Vero cells, Shiga toxin protein synthesis inhibition reporter; AID 2315; in the data active = inhibition mostly above about 28%, no sharp cut-off; inactive = mostly below about 43%; note: 0% is about no effect
HCMV antiviral – inhibitors of human cytomegalovirus | activity change, negative = inhibition, % at 57.5 µM | actives 4.5% (n = 410,000) | HFF cells, HCMV-luciferase reporter, 72 h; stronger effect = lower value; in the data active = activity change below about -60%; inconclusive = no clear call, values can overlap the other calls; inactive = above about -39%; note: % is set by controls: 0 for no effect and ±100 for the full control effect
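Steps: HFFs plated, 16 h 37C; compounds added; HCMV-luciferase added to MOI 1 PFU/cell; 72 h 37C; OneGlo reagent, 5 min room temperature; luminescence read, normalized to controls.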
Pf growth 96h – inhibits malaria parasite growth, 96 h; P. falciparum luciferase reporter growth, 96 h; Potency, µM (doses to about 28.7 µM), for the others: top-dose activity change, negative = inhibition, actives largely listed as inhibitors; actives 6.9% (n = 320,000); AID 504834; note: potency is the fitted concentration of half-maximal effect; % is set by controls: 0 for no effect and ±100 for the full control effect
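Plates of compound plus infected erythrocytes (2% hematocrit, 0.05% parasitemia final) incubate 96 hours, 37 C, 5% CO2. Detection reagent added; reduced luminescence from the parasites' luciferase reporter flags inhibition.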
Pf growth 48h – inhibits P. falciparum growth in the first generation, 48 h. P. falciparum luciferase growth in erythrocytes, 48 h. actives 5.9% (n = 310,000). Potency, µM (titrated, usually from 28.7 µM), without a hit: top-dose activity change, negative = inhibition, hits mostly inhibitors; note: potency is the fitted concentration of half-maximal effect; % is set by controls: 0 for no effect and ±100 for the full control effect
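Growth was read as firefly luciferase luminescence after a 48 h, 37 C, 5% CO2 exposure of compounds to reporter-bearing P. falciparum cultures (0.1% parasitemia, 2% hematocrit final) in Albumax-supplemented RPMI 1640.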
An asterisk follows results filed as active; ! = not confirmed by another sample. In the library only some 20% were active in any assay of this set; here they are far more common. Unless noted, calls come from the whole dose curve; as a rule, active = well fitted inhibition curve with a large enough effect; inconclusive = small, poorly fitted or top-dose-only effect, or another doubt; inactive = no such curve, though single readings can be large or run the other way.

What do the screens show for `CCc1nnc(NS(=O)(=O)c2ccc(NCc3cc(Cl)cc(Cl)c3O)cc2)s1`?
CHX counter: 0; Shiga inhibitor: -2; HCMV antiviral: 1; Pf growth 96h: inconclusive; Pf growth 48h: 28%

How did CNC(=S)NNC(=O)c1sccc1OCc1ccc(C)cc1 do in these assays?
CHX counter: -4; Shiga inhibitor: -4; HCMV antiviral: 42; Pf growth 96h: 23%; Pf growth 48h: 37%

Results for CCC(=O)N/N=C/c1ccc(-c2ccc([N+](=O)[O-])cc2)o1 ?
CHX counter: 8; Shiga inhibitor: -7; HCMV antiviral: -26; Pf growth 96h: 10µM*; Pf growth 48h: -2%

How did Cc1ccc(NC(=O)C2SC(=Nc3ccccc3)C(C(=O)Nc3ccc(Cl)cc3)=C2N)cc1 (centres undefined) do in these assays?
CHX counter: 12; Shiga inhibitor: 25; Pf growth 96h: inconclusive; Pf growth 48h: inconclusive

Results for Cc1cc(C(=O)CN2C(=O)c3ccccc3S2(=O)=O)c(C)n1-c1ccccc1 ?
CHX counter: 0; Shiga inhibitor: -17; HCMV antiviral: -89*; Pf growth 96h: 111%; Pf growth 48h: -21%

Results for CCOC(=O)N1CCN(C(=O)CCn2c(=S)[nH]c3ccsc3c2=O)CC1 ?
CHX counter: 13; Shiga inhibitor: 14; HCMV antiviral: -10; Pf growth 96h: 9.3µM*; Pf growth 48h: 19%

Results for Cc1cc(C)c(NC(=O)C2CCCO2)c(C)c1NC(=O)C1CCCO1 (centres undefined) ?
CHX counter: -5; Shiga inhibitor: 2; HCMV antiviral: -28; Pf growth 96h: 6%; Pf growth 48h: 16%

Results for O=c1c2ccccc2c(-c2cccc(C(F)(F)F)c2)nn1-c1ccccc1 ?
CHX counter: -4; Shiga inhibitor: -4; HCMV antiviral: -4; Pf growth 96h: 9.3µM*; Pf growth 48h: inconclusive

Results for O=C(/C=C/c1c(Cl)cccc1Cl)NCCc1ccccc1 ?
CHX counter: 14; Shiga inhibitor: -8; HCMV antiviral: 38; Pf growth 96h: -17%; Pf growth 48h: 17%

What do the screens show for `Nc1cc(-c2ccc(Br)cc2)nn1S(=O)(=O)c1ccccc1`?
CHX counter: -6; Shiga inhibitor: -20; HCMV antiviral: inconclusive; Pf growth 96h: inconclusive; Pf growth 48h: inconclusive

What do the screens show for `Cc1cc(C(=O)CN2C(=O)C3CC=CCC3C2=O)c(C)n1-c1ccccc1` (centres undefined)?
CHX counter: 58*; Shiga inhibitor: 111*; HCMV antiviral: -28; Pf growth 96h: 215%; Pf growth 48h: 110%

How did Cc1ccccc1Nc1c(-c2cccnc2)nc2cccc(C)n12 do in these assays?
CHX counter: 2; Shiga inhibitor: -10; HCMV antiviral: -62*!; Pf growth 96h: -1%; Pf growth 48h: inconclusive

What do the screens show for `CC1(C)C(=O)Nc2ccccc2N1C(=O)COc1cc(Cl)ccc1Cl`?
HCMV antiviral: 5; Pf growth 96h: inconclusive; Pf growth 48h: 12µM*

What do the screens show for `CC(C)CCN1CCN(Cc2ccc(C#CCCO)cc2)CC1CCO` (centres undefined)?
CHX counter: 1; Shiga inhibitor: -4; HCMV antiviral: -24; Pf growth 96h: 12µM*; Pf growth 48h: -20%

Results for O=C(CSc1nnc(Cc2ccccc2)o1)NCc1ccc2c(c1)OCO2 ?
CHX counter: 5; Shiga inhibitor: -9; HCMV antiviral: -32; Pf growth 96h: -1%; Pf growth 48h: -8%

How did CS(=O)(=O)Nc1ccc(Oc2ncccn2)cc1 do in these assays?
CHX counter: -2; Shiga inhibitor: -3; HCMV antiviral: -14; Pf growth 96h: 8%; Pf growth 48h: 2%

What do the screens show for `c1ccc(CSc2nnc3ccc(-c4cccs4)nn23)nc1`?
CHX counter: 32; Shiga inhibitor: 61*; HCMV antiviral: inconclusive; Pf growth 96h: 34%; Pf growth 48h: 63%

What do the screens show for `O=C(c1cc([N+](=O)[O-])ccc1N1CCOCC1)N1CCCCC1`?
CHX counter: -5; Shiga inhibitor: 3; HCMV antiviral: inconclusive; Pf growth 96h: 11%; Pf growth 48h: 10%

How did FC(F)(F)c1cccc(Cc2noc(CN3CCC(c4ccncc4)CC3)n2)c1 do in these assays?
CHX counter: -2; Shiga inhibitor: -3; HCMV antiviral: -80*; Pf growth 96h: inconclusive; Pf growth 48h: inconclusive

Results for CCN(CC)c1ccc(NC(=O)c2ccccc2Br)cc1S(=O)(=O)Nc1ccccc1OC ?
CHX counter: -2; Shiga inhibitor: 24; HCMV antiviral: -26; Pf growth 96h: 0%; Pf growth 48h: 15µM*

What do the screens show for `BrC(=C\c1ccccc1)/C=N/N1CCN(Cc2ccccc2)CC1`?
CHX counter: 22*; Shiga inhibitor: 13; HCMV antiviral: -35; Pf growth 96h: 51%; Pf growth 48h: -13%

How did c1ccc(CSC2=NCCS2)cc1 do in these assays?
CHX counter: 29; Shiga inhibitor: 120*; HCMV antiviral: inconclusive; Pf growth 96h: -16%; Pf growth 48h: 17%

What do the screens show for `Cc1nn(-c2ccccc2)c2[nH]c(=O)c(CNCc3ccc4c(c3)OCO4)cc12`?
CHX counter: 10; Shiga inhibitor: 16; HCMV antiviral: -9; Pf growth 96h: 9%; Pf growth 48h: 4.7µM*

Results for Nc1c(-c2ccccc2)sc2ccc3ccccc3[n+]12 ?
CHX counter: 12*; Shiga inhibitor: 22; HCMV antiviral: 53; Pf growth 96h: inconclusive; Pf growth 48h: 7%

Results for CC(C)C[C@H]1CN(CCCC[C@H]2CNC(=O)C(=O)N2CCC2CCCCC2)C(=O)C(=O)N1CCC1CCCCC1 ?
HCMV antiviral: -108*

What do the screens show for `CC(CNC(=O)Cn1ccc2cc(S(=O)(=O)N3CCCCC3)ccc21)c1ccccc1` (centres undefined)?
HCMV antiviral: -20

Results for CC(C)c1ccc(NC(=O)COC(=O)CCC(=O)c2cccs2)cc1 ?
CHX counter: 16; Shiga inhibitor: -3; HCMV antiviral: 21; Pf growth 96h: 49%; Pf growth 48h: 31%

How did CCCCNC(=S)Nc1ccc(SC(F)F)cc1 do in these assays?
CHX counter: 61*; Shiga inhibitor: 149*; HCMV antiviral: 0; Pf growth 96h: inconclusive; Pf growth 48h: inconclusive

What do the screens show for `CC(=O)NC(c1ccco1)c1cc(Cl)c2cccnc2c1O` (centres undefined)?
HCMV antiviral: -89*; Pf growth 96h: inconclusive; Pf growth 48h: inconclusive

What do the screens show for `COc1ccccc1/C=C/C=C1\Oc2c(ccc(O)c2CN(C)C)C1=O`?
CHX counter: 13*; Shiga inhibitor: 29; HCMV antiviral: -16; Pf growth 96h: inconclusive; Pf growth 48h: 2.6µM*

How did O=C(NCc1cccc(Br)c1)C1CCCCN1S(=O)(=O)c1ccc(F)cc1 (centres undefined) do in these assays?
HCMV antiviral: -7

Results for CC1=CCC(C(=O)O)C(C(=O)O)C1 (centres undefined) ?
CHX counter: -7; Shiga inhibitor: -9; HCMV antiviral: 30; Pf growth 96h: 40%; Pf growth 48h: 54%

How did C#CCOCCOCCOCCNc1nc(N2CCN(C(=O)[C@H](CCCCN)n3cc(C(N)COC(=O)C(F)(F)F)nn3)CC2)nc(N2CCN(C(=O)[C@H](CCCCN)n3cc(C(N)CC(C)C)nn3)CC2)n1 (some centres undefined) do in these assays?
CHX counter: -6; Shiga inhibitor: -8; Pf growth 96h: 65%; Pf growth 48h: -1%

How did Cc1cc(C)cc(Cn2c3ccc(NC(=O)NCCc4cccs4)cc3c(=O)n2C)c1 do in these assays?
HCMV antiviral: 8
